Whole data set: some 8,300 sequences, median “log2 fold change of degron read counts, EGFP-low vs EGFP+ sorted cells (limma voom), compound-induced degradation” near -1.1, cut for the highest 2% near 3.2. This excerpt belongs to a sample that is enriched for the highest values.
T1: CRBN, Q96SW2
T1 chain: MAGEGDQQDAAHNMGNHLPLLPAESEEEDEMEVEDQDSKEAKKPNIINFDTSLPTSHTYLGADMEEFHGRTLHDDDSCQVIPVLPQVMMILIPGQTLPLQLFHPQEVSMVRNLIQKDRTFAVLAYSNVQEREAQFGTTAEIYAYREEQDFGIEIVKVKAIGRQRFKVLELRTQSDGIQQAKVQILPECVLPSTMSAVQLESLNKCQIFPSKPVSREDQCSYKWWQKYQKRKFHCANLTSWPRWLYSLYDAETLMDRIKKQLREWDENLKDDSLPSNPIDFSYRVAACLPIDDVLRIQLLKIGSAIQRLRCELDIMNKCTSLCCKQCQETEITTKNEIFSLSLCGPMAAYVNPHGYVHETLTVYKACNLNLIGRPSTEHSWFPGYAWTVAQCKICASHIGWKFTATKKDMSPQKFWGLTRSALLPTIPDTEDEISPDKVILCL


Target: T1, CRBN, Q96SW2
Experiment: log2 fold change of degron read counts, EGFP-low vs EGFP+ sorted cells (limma voom), compound-induced degradation; higher = more compound-induced degradation of the degron-EGFP fusion; degrons are variants of IKZF1/3 zinc finger 2; compound dose not given here
Details: Jurkat, 18 h
Experimental: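 Pooled library of 8380 IKZF3 ZF2 degron mutants (positions 146-167 varied within the IKZF3 130-189 degron; only the varied core is printed, flanks not printed) fused to EGFP with IRES-mCherry, lentivirally expressed in Jurkat cells. mCherry+ cells were treated with one IMiD compound for 18 h (dose not stated) and FACS-sorted into EGFP-low and EGFP+ populations. Degron sequences were counted by NGS, and log2FC (EGFP-low vs EGFP+) was estimated by limma voom over 3 biological replicates.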

[1] = compound: compound 19 (5-tert-butyl-thalidomide)
[2] = compound: compound 22 (5-morpholino-thalidomide)
[3] = compound: compound 33 (diphenyl IMiD analogue)
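Also: pooled lentiviral library of zinc finger degron-EGFP fusions in mCherry-positive Jurkat cells, FACS-sorted after compound exposure, with degron abundance counted by next-generation sequencing.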

Sequence | log2 fold change of degron read counts [1] | log2 fold change of degron read counts [2] | log2 fold change of degron read counts [3] | log2 fold change of degron read counts (compound: thalidomide)
FRCEICGRAFTQKGNLLRHIKL [46F_47R_49E_50I_52G_53R_54A_55F_67L_, Q9UKT9] | -1.67 | -1.99 | 0.837 | 0.0765
LWCNQCGFLCTQKGNLLRHIKL [46L_47W_49N_50Q_52G_53F_54L_55C_67L_, Q9UKT9] | -0.0173 | -0.578 | -0.261 | -0.106
LECEICGFACTQKGNLLRHIKL [46L_47E_49E_50I_52G_53F_54A_55C_67L_, Q9UKT9] | 0.666 | -1.22 | 0.464 | 1.55
LICEICGFACTQKGNLLRHIKL [46L_47I_49E_50I_52G_53F_54A_55C_67L_, Q9UKT9] | 0.692 | 2.24 | 1.68 | 2.74
LACEICGFACTQKGNLLRHIKL [46L_47A_49E_50I_52G_53F_54A_55C_67L_, Q9UKT9] | 3.1 | 2.3 | 0.347 | 0.922
LGCEICGFACTQKGNLLRHIKL [46L_47G_49E_50I_52G_53F_54A_55C_67L_, Q9UKT9] | 0.464 | -0.188 | -0.784 | -0.556
LCCEICGFACTQKGNLLRHIKL [46L_47C_49E_50I_52G_53F_54A_55C_67L_, Q9UKT9] | 1.77 | 1.67 | 1 | 1.51
LQCEICGFACTQKGNLLRHIKL [46L_47Q_49E_50I_52G_53F_54A_55C_67L_, Q9UKT9] | 2.27 | 1.95 | 1.57 | 3.4
LSCEICGFACTQKGNLLRHIKL [46L_47S_49E_50I_52G_53F_54A_55C_67L_, Q9UKT9] | 2.2 | 2.05 | 0.991 | 1.15
LYCEICGFACTQKGNLLRHIKL [46L_47Y_49E_50I_52G_53F_54A_55C_67L_, Q9UKT9] | 3.17 | 3.5 | 2.65 | 1.71
LWCEICGFACTQKGNLLRHIKL [46L_47W_49E_50I_52G_53F_54A_55C_67L_, Q9UKT9] | 2.64 | 3.24 | 2.31 | 1.06
FECNQCGRAFTQKGNLLRHIKL [46F_47E_49N_50Q_52G_53R_54A_55F_67L_, Q9UKT9] | -3.75 | -4.2 | -2.96 | -3.19
LQCNQCGFPCTQKGNLLRHIKL [46L_47Q_49N_50Q_52G_53F_54P_55C_67L_, Q9UKT9] | -2.34 | -3 | -2.68 | -1.74
FQCDQCGALFTQKGNLLRHIKL [46F_47Q_49D_50Q_52G_53A_54L_55F_67L_, Q9UKT9] | -3.22 | -2 | -1.8 | -0.219
